LGR2 antag – Drosophila LGR2 receptor signaling inhibition; inhibition, % at 9.99 µM; actives 0.35% (n = 380,000); HEK293 LGR2, CRE-luciferase, bursicon-stimulated, 4 h;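 active means drop in luminescence signal, shown as inhibition above about 50% in the replicate tests, limit read from the data, passing the limit was not always enough; inconclusive means probably only some replicates passing the limit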;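 further: agonist challenge used bursicon conditioned medium at about half maximal strength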
EBV LMP1 NFkB – reduces LMP1-driven NF-kappaB luciferase signal; LMP1-induced NF-kappaB luciferase reporter cells, luminescence; inhibition, % at 12.5 µM; actives 0.69% (n = 350,000); in the data active means inhibition above about 41%; inconclusive means no clear call, values can overlap the other calls
MITF TRPM1 inh – reduces MITF-dependent TRPM1 promoter luciferase signal | SK-MEL-5 TRPM1 promoter luciferase, 24 h | inhibition, % at 12.5 µM | actives 0.83% (n = 330,000) | AID 488899;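 active means mean inhibition across replicates of 60% or more, whatever share of single replicates reaches that level; inconclusive means some that reach 60%, reason not given; inactive means mean inhibition across replicates below 60%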
EWS-Fli block – EWS/Fli transcriptional activity inhibition; A673 NR0B1-luciferase reporter, viability-normalised; inhibition, % at 12.6 µM; actives 0.67% (n = 350,000);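 active means mean inhibition of at least 50% after viability correction, with every replicate also passing that limit; inconclusive means mean reaches 50% but only one of two replicates passes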;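 further: firefly luciferase signal divided by Alamar Blue viability fluorescence both relative to DMSO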
PAX8 inh HTS – PAX8 transcriptional activity inhibition; inhibition, % at 12.6 µM; AID 652154; RMG-I TPO-luciferase reporter, SteadyGlo, 24 h; actives 1.2% (n = 360,000);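 active means mean replicate inhibition at least 60% with every replicate also reaching 60%; inconclusive means only one of the two criteria is met; inactive means mean below 60% and not all replicates reaching 60%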;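 further: luciferase light reporting Pax8 driven TPO promoter activity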
PGC1a acetyl inh – modulators of PGC1a acetylation; U2OS PGC1a acetylation, AlphaScreen anti-acetyl-lysine; with virally co-expressed GCN5 acetyltransferase; inhibition, % at 15.6 µM; actives 0.17% (n = 350,000); AID 651687;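 active means every replicate shows inhibition of at least 40%; inconclusive means mean inhibition at least 40% but some replicate below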
Each line names hits and unclear results; the compound was inactive in the other large screens; ! = repeats disagree. Compounds with a hit are over-represented: about 2.2% of the library has one in this group of screens.

O=C(OCc1ccccc1)N1CCC2CC1c1cc(-c3ccc(F)cc3)ccc12 (configuration not stated)	PGC1a acetyl inh 63
CN1c2ccc(-c3cccc(F)c3)cc2[C@@H]2[C@@H](CCN2C(=O)CC2CC2)[C@@H]1CO	none (no result: EBV LMP1 NFkB, MITF TRPM1 inh)
N#Cc1ccc(-c2ccc3c(c2)[C@H]2[C@H](CCN2S(=O)(=O)c2ccccc2F)[C@H](CO)N3)cc1	none (no result: EBV LMP1 NFkB, MITF TRPM1 inh)
Oc1ccc(C[C@H]2CN([C@@H](Cc3ccccc3)CN3CCC[C@@H]3CN3C(=S)NC[C@@H]3Cc3ccccc3)C(=S)N2CC2CCCCC2)cc1	none (no result: EBV LMP1 NFkB, MITF TRPM1 inh)
C[C@H]1CCCCO[C@H](CN(C)C(=O)Nc2ccc(F)cc2)[C@@H](C)CN([C@@H](C)CO)C(=O)c2cc(NS(=O)(=O)c3cccs3)ccc2O1	none (no result: EBV LMP1 NFkB, MITF TRPM1 inh)
CC(C)c1cc(NC(=O)c2ccccc2)cc(C(C)C)c1O	EBV LMP1 NFkB 59
CCCCC1CCC(C(=O)N(CCCC)c2c(N)n(CCCC)c(=O)[nH]c2=O)CC1 (configuration not stated)	MITF TRPM1 inh 91
C[C@H]1CN([C@@H](C)CO)C(=O)Cc2cc(NC(=O)Cn3cnnn3)ccc2O[C@@H]1CN(C)Cc1ccc2c(c1)OCO2	none (no result: EBV LMP1 NFkB, MITF TRPM1 inh)
CN(C)CC(=O)N1CCCCN2[C@H](CO)[C@H](c3ccc(/C=C/c4ccccc4)cc3)[C@H]2C1	PAX8 inh HTS 78 (no result: EBV LMP1 NFkB, MITF TRPM1 inh)
NC(=O)[C@@H]1CC2(CC(c3cccc(NC(=O)CC(c4ccccc4)c4ccccc4)c3)=NO2)CN1C(=O)COc1ccc(Cl)cc1 (some centres not stated)	PAX8 inh HTS 77 (no result: PGC1a acetyl inh)
C[C@@H]1CCCCO[C@@H](CN(C)Cc2ccc(Cl)c(Cl)c2)[C@@H](C)CN([C@H](C)CO)C(=O)c2cc(NC(=O)CCC(F)(F)F)ccc2O1	PAX8 inh HTS 67.3! (no result: MITF TRPM1 inh)
CCC(=O)Nc1ccc2c(c1)C(=O)N(C)C[C@@H](OC)[C@H](C)CN(C(=O)CC1CC1)[C@@H](C)CO2	none (no result: EBV LMP1 NFkB, MITF TRPM1 inh, PAX8 inh HTS)
C[C@@H]1CCCCO[C@H](CN(C)Cc2ccccc2)[C@H](C)CN([C@@H](C)CO)C(=O)c2cc(NC(=O)Nc3ccc(C(F)(F)F)cc3)ccc2O1	PAX8 inh HTS 115.2 (no result: EBV LMP1 NFkB, MITF TRPM1 inh)
CN(C)C(=O)C[C@H]1CC[C@H]2[C@@H](COc3ccc(NC(=O)C4CCC4)cc3C(=O)N2C)O1	none (no result: EBV LMP1 NFkB, MITF TRPM1 inh, PAX8 inh HTS)
C=CC[C@H](CC(=O)N(CCO)Cc1ccccc1)C(=O)N[C@H](COC(=O)[C@@H](CC=C)Cc1ccc(F)cc1)Cc1ccccc1	PAX8 inh HTS 80.0
COc1ccccc1C1=NNC(=Nc2cccc(S(=O)(=O)N(C)C)c2)SC1	PAX8 inh HTS 84
CC(NC(=O)Cn1ncc(Cl)c(Cl)c1=O)C12CC3CC(CC(C3)C1)C2 (configuration not stated)	MITF TRPM1 inh 108.5 (no result: LGR2 antag, EWS-Fli block, PAX8 inh HTS, PGC1a acetyl inh)
CCN(CC)Cc1cc(Nc2c3ccccc3nc3c4ccccc4n(C)c23)cc(CN(CC)CC)c1O	MITF TRPM1 inh 78
COc1cccc(CN2CCCCN3[C@H](CO)[C@@H](c4ccc(C#Cc5cccnc5)cc4)[C@H]3C2)c1	EWS-Fli block 69 (no result: EBV LMP1 NFkB, MITF TRPM1 inh)
COC(=O)C1=CN(c2ccc3c(c2)OCO3)C(N)=C(C#N)C1c1ccc(-c2ccccc2)cc1 (configuration not stated)	EWS-Fli block 67 (no result: EBV LMP1 NFkB, MITF TRPM1 inh, PGC1a acetyl inh)
COc1ccc(NC(=O)C2Cc3c(-c4cccc(NC(C)=O)c4)ccnc3O2)cn1 (configuration not stated)	EWS-Fli block 63 (no result: EBV LMP1 NFkB, MITF TRPM1 inh, PGC1a acetyl inh)
C[C@@H]1CCCCO[C@@H](CN(C)Cc2ccc(Cl)c(Cl)c2)[C@H](C)CN([C@@H](C)CO)C(=O)c2cc(NC(=O)NC3CCCCC3)ccc2O1	PAX8 inh HTS 68 (no result: EBV LMP1 NFkB, MITF TRPM1 inh, PGC1a acetyl inh)
Cc1cccc(NC(=O)CC23CC4CC(C2)CC(n2nnc(C)n2)(C4)C3)c1	PAX8 inh HTS 111 (no result: PGC1a acetyl inh)
Cc1ccccc1CNc1ccc(C(CC(N)=O)NC(=O)c2ccc(Br)cc2)cc1[N+](=O)[O-] (configuration not stated)	EBV LMP1 NFkB 60
COc1ccc(C(C(=O)NC2CCCCC2)N(C(=O)CCl)c2ccc(C)cc2)cc1 (configuration not stated)	EBV LMP1 NFkB 47, MITF TRPM1 inh 82, PAX8 inh HTS 111 (no result: LGR2 antag, PGC1a acetyl inh)
C[C@@H]1CCCCO[C@H](CN(C)S(=O)(=O)c2ccc(Cl)cc2)[C@H](C)CN([C@@H](C)CO)C(=O)c2cc(N(C)C)ccc2O1	PAX8 inh HTS 77 (no result: EBV LMP1 NFkB, MITF TRPM1 inh)
C[C@H](CO)N1C[C@H](C)[C@@H](CN(C)C(=O)c2ccc(F)cc2)Oc2ncc(/C=C/c3ccccc3)cc2C1=O	none (no result: EBV LMP1 NFkB, MITF TRPM1 inh, PAX8 inh HTS)
C[C@H](CO)N1C[C@H](C)[C@H](CN(C)Cc2ccccc2)OCCCC[C@H](C)Oc2ccc(NC(=O)Nc3ccc(C(F)(F)F)cc3)cc2C1=O	PAX8 inh HTS 115.3 (no result: EBV LMP1 NFkB, MITF TRPM1 inh)
CCOC(=O)N=Nc1c(O)n(CC(=O)OC)c2ccccc12	none (no result: EWS-Fli block)
C[C@@H]1CN([C@@H](C)CO)C(=O)c2cc(-c3cccc(F)c3)cnc2O[C@H]1CN(C)Cc1ccccn1	none (no result: EBV LMP1 NFkB, MITF TRPM1 inh)
CO[C@H]1CN(C)C(=O)c2ccc(NS(C)(=O)=O)cc2OC[C@@H](C)N(C(=O)C2CCOCC2)C[C@@H]1C	none (no result: EBV LMP1 NFkB, MITF TRPM1 inh, PAX8 inh HTS)
Cc1ccc(Cl)cc1N1CCN(C(=O)c2cn(C)c(=O)c3c2c2ccccc2n3C)CC1	EWS-Fli block 54.3 (no result: PAX8 inh HTS)
C[C@H]1CN([C@@H](C)CO)C(=O)Cc2cc(NC(=O)NC3CCCCC3)ccc2O[C@H]1CN(C)S(=O)(=O)c1ccc(Cl)cc1	PAX8 inh HTS 79 (no result: EBV LMP1 NFkB, MITF TRPM1 inh)
O=C(C[C@H]1C[C@H]2c3cc(NC(=O)C4CCC4)ccc3O[C@H]2[C@H](CO)O1)NCc1ccc(-c2ccccc2)cc1	PGC1a acetyl inh 64 (no result: EBV LMP1 NFkB, MITF TRPM1 inh)
C[C@@H]1CCCCO[C@@H](CN(C)C(=O)c2ccccc2)[C@H](C)CN([C@H](C)CO)C(=O)c2cc(NS(=O)(=O)c3ccc(Cl)cc3)ccc2O1	none (no result: EBV LMP1 NFkB, MITF TRPM1 inh)
C[C@@H]1CN([C@H](C)CO)C(=O)c2cc(NC(=O)Nc3ccc(C(F)(F)F)cc3)ccc2O[C@@H](C)CCCCO[C@@H]1CN(C)Cc1ccc(Cl)c(Cl)c1	PAX8 inh HTS 86 (no result: EBV LMP1 NFkB, MITF TRPM1 inh)
Cc1ccc(-n2nc(C)c3c(C)c(CCC(=O)Nc4ccc(CN5CCCC5)cc4)c(C)nc32)cc1	MITF TRPM1 inh 65
C[C@H]1CN([C@@H](C)CO)C(=O)c2cc(NS(=O)(=O)c3ccc(Cl)cc3)ccc2O[C@@H]1CN(C)S(=O)(=O)c1cn(C)cn1	none (no result: EBV LMP1 NFkB, MITF TRPM1 inh, PAX8 inh HTS)
Cc1cc(Br)ccc1NC(=O)CNC(=O)CSc1ncccn1	none
COc1ccccc1C#Cc1ccc2c(c1)O[C@@H](CN(C)Cc1cccnc1)[C@@H](C)CN([C@@H](C)CO)S2(=O)=O	none (no result: EBV LMP1 NFkB, MITF TRPM1 inh)
Cc1ccc(-n2nc3c(N4CCC(C(=O)NCc5cccc(F)c5)CC4)nnc(C)c3c2C)cc1	none (no result: LGR2 antag, EWS-Fli block, PAX8 inh HTS)
CC(=O)Nc1ccc(NC(=O)c2ccc3c(c2)CCN3S(C)(=O)=O)cc1	none
Cn1nnnc1Sc1ncnc2scc(-c3cccc(S(C)(=O)=O)c3)c12	LGR2 antag 85, EBV LMP1 NFkB 47, MITF TRPM1 inh 78, PAX8 inh HTS 106
COc1ccccc1S(=O)(=O)N1CC[C@@H]2[C@@H](CO)Nc3ccc(-c4ccc(F)cc4)cc3[C@@H]21	PAX8 inh HTS 71 (no result: EBV LMP1 NFkB, MITF TRPM1 inh)
O=C(C1CC1)N1CC[C@@H]2[C@H]1c1cc(-c3cccc(F)c3)ccc1N[C@@H]2CO	none (no result: EBV LMP1 NFkB, MITF TRPM1 inh)
CO[C@@H]1CN(C)C(=O)c2cc(NC(=O)Nc3cccc(F)c3)ccc2OC[C@@H](C)N(C(=O)Nc2c(C)noc2C)C[C@H]1C	none (no result: EBV LMP1 NFkB, MITF TRPM1 inh)
COc1ccc(Nc2cc(C)nc3ccc(C)cc23)cc1	none (no result: MITF TRPM1 inh)
O=C(C[C@@H]1CC[C@H]2[C@@H](COC[C@H](O)CN2C(=O)c2ccccc2F)O1)N1CCOCC1	none (no result: EBV LMP1 NFkB, MITF TRPM1 inh)
N#CC1=C(N)N2C(=C(C#N)C1c1cccc(Br)c1)Nc1ccccc12 (configuration not stated)	EBV LMP1 NFkB 52
CCCNC(=O)N1[C@@H](CO)[C@H](c2ccc(C3=CCCC3)cc2)[C@@H]1CNC(C)=O	none (no result: EBV LMP1 NFkB, MITF TRPM1 inh)
O=C(c1ccccc1F)N1C[C@H]2[C@@H](c3ccccc31)[C@@H](CO)N2C(=O)C1CCCC1	none (no result: EBV LMP1 NFkB, MITF TRPM1 inh)
O=C1CC(c2ccc(Cl)cc2)Oc2ccc(Cl)cc21 (configuration not stated)	none
C[C@H](CO)N1C[C@H](C)[C@H](CN(C)S(=O)(=O)c2ccc(Cl)cc2)OCCCC[C@H](C)Oc2ccc(N(C)C)cc2C1=O	none (no result: EBV LMP1 NFkB, MITF TRPM1 inh)
CC1=[N+](C)c2c(ccc3cccnc23)C1(C)C	LGR2 antag inconclusive, PAX8 inh HTS 85.3
O=C(Cc1ccccn1)NCC[C@H]1CC[C@H](NC(=O)Nc2ccccc2)[C@H](CO)O1	none (no result: EBV LMP1 NFkB, MITF TRPM1 inh)
CNC(=O)C[C@H]1CC[C@@H]2[C@H](COc3ccc(NC(=O)c4ccc(OC)cc4)cc3C(=O)N2C)O1	none (no result: EBV LMP1 NFkB, MITF TRPM1 inh)

Bioassay records (PubChem BioAssay)
